# In the library only some 1.4% were active in any assay of this set; here they are far more common.
# GRK2 inh = compounds blocking aptamer binding on GRK2 – biochemical, human GRK2, bead flow cytometry, HTS, primary screen; Beta-adrenergic receptor kinase 1 (Homo sapiens), P25098; FAM-aptamer displacement from GRK2; inhibition of aptamer binding, % at 10 µM; actives 0.59% (n = 330,000); AID 488847, 2010;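 active = inhibition of aptamer binding above 40%, roughly 3 SD of noise, on plates passing a quality check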;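 also: median bead fluorescence of bound FAM aptamer so fluorescent compounds give negative values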
# VLA-4 inh = inhibition in human VLA-4 binding assay, primary screen, VLA-4 allosteric modulator project, MLPCN library, flow cytometry, VLA-4 expressing cells; ligand binding flow cytometry; actives 0.2% (n = 330,000); AID 2557, 2010; Integrin alpha-4 (Homo sapiens), P13612; inhibition, % (about 7 µM as worked out from the volumes in the protocol); in the data active = inhibition above about 50%
# Target sequence (P13612 whole entry, looked up): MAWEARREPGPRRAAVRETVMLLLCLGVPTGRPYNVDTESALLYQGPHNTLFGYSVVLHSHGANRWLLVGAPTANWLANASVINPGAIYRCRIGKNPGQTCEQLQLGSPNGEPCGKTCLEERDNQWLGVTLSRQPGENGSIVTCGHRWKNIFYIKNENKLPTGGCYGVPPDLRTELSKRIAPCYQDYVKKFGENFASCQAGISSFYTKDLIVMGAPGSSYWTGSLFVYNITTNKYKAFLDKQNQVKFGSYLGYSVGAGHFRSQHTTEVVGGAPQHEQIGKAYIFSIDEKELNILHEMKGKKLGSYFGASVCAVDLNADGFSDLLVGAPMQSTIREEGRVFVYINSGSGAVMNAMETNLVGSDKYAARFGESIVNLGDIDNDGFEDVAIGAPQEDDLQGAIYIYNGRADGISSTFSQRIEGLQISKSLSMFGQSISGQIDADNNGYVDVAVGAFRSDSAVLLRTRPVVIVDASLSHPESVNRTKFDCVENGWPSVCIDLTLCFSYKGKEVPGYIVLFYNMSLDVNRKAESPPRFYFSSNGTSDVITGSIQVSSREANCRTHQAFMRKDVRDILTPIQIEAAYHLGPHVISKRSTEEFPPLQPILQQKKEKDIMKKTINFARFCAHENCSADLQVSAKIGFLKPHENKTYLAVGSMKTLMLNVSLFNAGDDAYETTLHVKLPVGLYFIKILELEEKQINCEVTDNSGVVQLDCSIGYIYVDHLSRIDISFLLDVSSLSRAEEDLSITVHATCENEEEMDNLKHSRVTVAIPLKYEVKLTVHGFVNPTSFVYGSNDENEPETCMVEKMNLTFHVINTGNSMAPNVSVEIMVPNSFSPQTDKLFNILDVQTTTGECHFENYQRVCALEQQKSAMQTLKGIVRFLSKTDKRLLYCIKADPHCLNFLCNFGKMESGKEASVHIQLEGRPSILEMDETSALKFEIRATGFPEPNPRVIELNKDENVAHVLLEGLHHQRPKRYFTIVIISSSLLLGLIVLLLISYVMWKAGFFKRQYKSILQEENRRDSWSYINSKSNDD
# A3A deaminase = APOBEC3A ssDNA deaminase inhibitors, primary screen, selectivity assay for APOBEC3G inhibitor project, biochemical, FAM/TAMRA oligo cleavage fluorescence | actives 0.41% (n = 330,000) | recombinant A3A, FAM/TAMRA ssDNA deamination fluorescence | inhibition, % at 20 µM | DNA dC->dU-editing enzyme APOBEC-3A (Homo sapiens), P31941;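 active = at least 40% inhibition at 20 µM here, with at most 30% in a related deaminase screen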;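 also: plate controls were A3A with DMSO for no effect and wells lacking A3A enzyme for full effect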
# APOBEC3G inh = APOBEC3G DNA deaminase inhibitors, primary screen, biochemical, fluorescence, single-stranded DNA substrate, uHTS | DNA dC->dU-editing enzyme APOBEC-3G (Homo sapiens), Q9HC16 | recombinant A3G, ssDNA deamination FAM/TAMRA fluorescence | inhibition, % at 20 µM | actives 0.28% (n = 330,000) | AID 493012, 2011;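 active = inhibition of at least 40% at 20 µM, with no more than 30% in the related APOBEC3A deaminase screen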;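 also: plate controls were DMSO wells with A3G for no effect and wells lacking A3G enzyme for full effect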
# APOBEC3A confirm = APOBEC3A deaminase inhibitors, retest, confirmation, selectivity assay for APOBEC3G inhibitor project, biochemical, single concentration, fluorescence readout | shares compounds with A3A deaminase | recombinant A3A, ssDNA deaminase UDG fluorescence assay | inhibition, % at 20 µM | actives 63% (n = 1,400) | AID 493151, 2011;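 active = inhibition reaching a set limit, 80% of the first screen's cutoff, at 20 µM in any replicate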;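 also: plate controls were DMSO wells with A3A for no effect and wells lacking A3A enzyme for full effect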
# UDG A3A counter = E. coli UDG inhibitors, confirmation, counter-screen for APOBEC3A inhibitor project, biochemical, single concentration, fluorescence, FAM/TAMRA oligo; inhibition, % at 20 µM; shares compounds with A3A deaminase; UDG counterscreen, FAM/TAMRA uracil oligo fluorescence; AID 504714, 2011; 1,000 tested, under 10 active; call rule not given here
# APOBEC3G confirm = APOBEC3G deaminase inhibitor retest, confirmation, biochemical, fluorescence, single-stranded DNA substrate, single concentration. shares compounds with APOBEC3G inh. recombinant A3G ssDNA deaminase, UDG/FAM-TAMRA fluorescence. inhibition, % at 20 µM. actives 72% (n = 890);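 active = inhibition reaching a set limit in any replicate at 20 µM, the limit being 80% of the first screen's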
# UDG A3G counter = E. coli UDG inhibitors, confirmation, counter-screen for APOBEC3G inhibitor project, biochemical, single concentration, fluorescence, FAM/TAMRA oligo. shares compounds with APOBEC3G inh. UDG counterscreen. inhibition, % at 20 µM. AID 504715, 2011. 710 tested, under 10 active;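 active = compounds giving 40% or more inhibition at 20 µM in any one of the three replicates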;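 also: plate controls were DMSO wells with UDG and oligo for no effect and DMSO wells lacking both for full effect; inhibitors lower the FAM signal released by uracil excision and alkaline cleavage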
# An asterisk follows results filed as active; · = not tested or not shown.
SMILES,GRK2 inh,VLA-4 inh,A3A deaminase,APOBEC3G inh,APOBEC3G confirm,others
Cc1ccc(C(=O)Nc2c(C)n(C)n(-c3ccccc3)c2=O)cc1,1,10,-3,-6,·,
O=C(O)Cc1ccc(O)cc1,0,-5,2,-5,·,
COc1ccc(C2CC(=O)C3=C(C2)Nc2ncnn2C3c2ccccc2C)c(OC)c1 (stereo not drawn),9,5,-4,-5,·,
COc1ccc(OC)c(C2CC(=O)N3CN(c4ccccc4)CSC3=C2C#N)c1 (stereo not drawn),1,0,2,46*,56*,UDG A3G counter=-4
COc1ccccc1/C=C/C=N/NC(=O)c1cc(-c2ccco2)[nH]n1,0,-1,26,64*,21*,UDG A3G counter=-3
CCN(C(=O)COC(=O)/C=C/c1ccc(F)cc1)C1CCCCC1,0,1,-4,-6,·,
CC(=O)c1ccc2c(c1)C1C=CCC1C(C(=O)O)N2 (stereo not drawn),·,·,98,85,·,
Cc1ncc([N+](=O)[O-])n1CC(=O)Nc1ccc(F)c(F)c1,0,12,-2,-5,·,
CCOC(=O)c1ccc(-n2c(=S)sc3c(=O)[nH]c(C)nc32)cc1,0,11,6,56*,40*,UDG A3G counter=2
c1ccc(COc2cccc(CNCc3cccs3)c2)cc1,0,-17,-3,-4,·,
Cc1cc(-c2n[nH]c(=S)n2/N=C/c2cccc(O)c2)n[nH]1,1,0,-1,49*,82*,UDG A3G counter=-4
CCC(=O)Nc1cccc(NC(=O)c2cc3ccccc3o2)c1,0,19,-1,-2,·,
COc1ccc(NC(=O)c2ccc3c(c2)NC(=O)CS3)cc1S(=O)(=O)Nc1ccc(Br)cc1,10,17,3,55*,30*,UDG A3G counter=-3
COc1ccc([N+](=O)[O-])cc1/C=N/NC(=O)/C(=C\c1cccs1)NC(=O)c1ccccc1,1,3,1,2,·,
CC(=O)Nc1cccc(C(=O)OCC(=O)Nc2c(C)nn(-c3ccccc3)c2C)c1,3,5,52*,1,·,APOBEC3A confirm=2
CCOC(=O)c1sc(NC(=O)C(C)C)c(C#N)c1C,0,-3,3,57*,64*,UDG A3G counter=-3
O=C(COC(=O)C1CC1)Nc1ncc(Cl)cc1Cl,9,11,12,3,·,
O=C(Cn1c(=O)oc2ccccc21)N1CCOCC1,2,26,-4,-5,·,
C=CCn1c(NC(=O)c2ccc(C)cc2)c(C#N)sc1=N,1,-14,56*,24,·,APOBEC3A confirm=71*;UDG A3A counter=1
CCOC(=O)c1c(-c2ccc(C)c(C)c2)csc1NC(=O)C1CC=CCC1C(=O)O (stereo not drawn),0,20,2,-2,·,
CCc1nc(-c2ccc(C)nc2OC)no1,0,8,67*,19,·,APOBEC3A confirm=62*;UDG A3A counter=1
CCCS(=O)(=O)c1c(S(=O)(=O)CCC)c2cnccn2c1C(=O)c1ccc(OC)cc1,0,12,7,8,·,
CCN(C(=O)CSc1nc(C)nc2sc3c(c12)CCC3)C1CCS(=O)(=O)C1 (stereo not drawn),0,-11,-1,-2,·,
